Only some compounds are listed: those with a hit (about 5.3% of all), similar ones and a draw of the others.
Sfp inh – qHTS Assay for Inhibitors of Bacillus subtilis Sfp phosphopantetheinyl transferase (PPTase); Potency, µM, without a hit: largest response in the series, negative = inhibition, actives largely listed as inhibitors; 4'-phosphopantetheinyl transferase ffp (Bacillus subtilis), Q9F4F7; AID 1490, 2009; Biochemical Sfp PPTase activity, qHTS; hit rate 3.5% among 310,000;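 further: the enzyme is Sfp with the accession as filed and its product quenches rhodamine fluorescence; potency means the concentration at half of the fitted maximal effect; 0% = enzyme reaction without inhibitor and -100% = no enzyme wells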
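After 15 min at room temperature with compound, 15 nM Sfp received 5 uM rhodamine-CoA plus 12.5 uM BHQ-2-ybbR (50 mM Hepes pH 7.6, 10 mM MgCl2). Rate came from the fluorescence difference over 30 min, ex 525/em 598 nm.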
FBPA coupling cs – qHTS Assay for Inhibitors of Fructose-1,6-bisphosphate Aldolase from Giardia Lamblia: Coupling assay counterscreen | coupling enzyme system counterscreen, AmpLite Red fluorescence | activity change, negative = inhibition, % at 58.2 µM, hits read low | hit rate 0.67% among 290,000; in the data active means activity change below about -30%
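Fluorescence at 525 nm excitation and 598 nm emission measured inhibition of the coupled detection system without aldolase. Compounds (at 57.5 uM final) were preincubated 10 min at room temperature with coupling enzyme reagent before a 20 min substrate/AmpLite Red step.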
Tau fibril FP – qHTS for Inhibitors of Tau Fibril Formation, Fluorescence Polarization. Microtubule-associated protein tau (Homo sapiens), P10636. Potency, µM (titrated, usually from 57.7 µM), inactives show top-dose activity, negative = inhibition, usual class: inhibitors. K18 P301L tau heparin fibrillization, Alexa594 FP, 6 h. hit rate 0.39% among 280,000; further: potency means the concentration at half of the fitted maximal effect; nearly all actives have a fitted effect of over 55% in size
Target sequence (P10636 561-689 P618L limits assumed): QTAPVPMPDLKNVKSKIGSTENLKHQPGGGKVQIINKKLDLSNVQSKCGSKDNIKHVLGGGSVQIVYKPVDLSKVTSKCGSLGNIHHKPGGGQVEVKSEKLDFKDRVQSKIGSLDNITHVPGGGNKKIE
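Human tau K18 […] P301L fragment, 15 uM unlabeled plus 0.24 uM Alexa 594-labeled tau (final), with compound and 20 uM heparin in 100 mM sodium acetate pH 7; 6 hr at 37 C, then Alexa 594 FP read.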
Tau ThT inhib – qHTS for Inhibitors of Tau Fibril Formation, Thioflavin T Binding; Microtubule-associated protein tau (Homo sapiens), P10636; recombinant tau K18 P301L, heparin-induced fibrillization, ThT fluorescence; Potency, µM (titrated, usually from 57.4 µM), for the others: at the top dose activity, negative = inhibition, usual class: inhibitors; hit rate 2.1% among 270,000; further: potency means the concentration at half of the fitted maximal effect; nearly all actives have a fitted effect of over 55% in size
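Fibril formation assay: tau K18 P301L at 15 uM with trace Alexa 594 label, heparin inducer 20 uM, pH 7 sodium acetate buffer, 37 C for 6 hr; endpoint ThT signal.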
KDM4E inh – qHTS Assay for Inhibitors of Human Jumonji Domain Containing 2E (JMJD2E). JMJD2E catalytic domain, FDH-coupled NADH fluorescence (FDH is formaldehyde dehydrogenase). Potency, µM (highest dose often 57.1 µM), inactives show at the highest dose activity change, negative = inhibition, hits mostly inhibitors. hit rate 1.6% among 230,000. AID 2147, 2009; active means well fitted inhibition curve with a large enough effect, not every such curve was filed as active; inconclusive means small, poorly fitted or top-dose-only effect, or another doubt; inactive means no such curve, though single readings can be large or run the other way;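 further: potency means the concentration at half of the fitted maximal effect; 0% = wells with enzyme and -100% = buffer wells without enzyme; nearly all actives have a fitted effect of over 50% in size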
Target sequence (B2RXH2 1-337 limits assumed): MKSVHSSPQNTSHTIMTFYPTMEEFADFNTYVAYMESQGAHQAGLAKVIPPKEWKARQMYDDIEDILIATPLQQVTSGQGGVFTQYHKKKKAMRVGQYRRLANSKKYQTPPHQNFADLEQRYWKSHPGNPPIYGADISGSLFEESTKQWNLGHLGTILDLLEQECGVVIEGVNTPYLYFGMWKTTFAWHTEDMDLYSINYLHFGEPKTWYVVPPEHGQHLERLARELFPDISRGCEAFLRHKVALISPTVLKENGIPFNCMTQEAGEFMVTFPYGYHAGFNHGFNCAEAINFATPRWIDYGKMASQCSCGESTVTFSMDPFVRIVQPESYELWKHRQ
Tau fluor cs – Counterscreen qHTS for Inhibitors of Tau Fibril Formation, Fluorescence Polarization; Potency, µM (highest dose often 57.7 µM), for inactives: top-dose activity change, negative = decrease; hit rate 0.93% among 280,000; AID 1463, 2008; tau K18 P301L (four-repeat tau fragment) Alexa594 fluorescence, heparin fibrillization; further: potency means the concentration at half of the fitted maximal effect; nearly all actives have a fitted effect of over 55% in size
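Human K18 P301L tau (15 uM unlabeled plus 0.24 uM Alexa 594-labeled, final) in 100 mM sodium acetate pH 7 was mixed with compound and 20 uM heparin and incubated 6 hr at 37 C.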
Active calls of the source: *; ! = not confirmed by another sample; [ ] = another dose, or the depositor's remark. Unless noted, the call rests on the fitted dose curve; in most records, active means well fitted curve in the direction sought with a large enough effect; inconclusive means small, poorly fitted or top-dose-only effect, or another doubt; inactive means no such curve, though single readings can be large; an effect the other way counts as inactive or inconclusive. Unless noted, on the % scale 0 is the no-effect control and ±100 the full control effect.

Cc1nc2c(c(=O)n1Cc1ccccc1Cl)c1nc3ccccc3nc1n2Cc1ccco1 was read as Sfp inh 2.8µM*, FBPA coupling cs 2, Tau fibril FP -12%, Tau ThT inhib inconclusive, KDM4E inh inconclusive and Tau fluor cs -4%.
Nc1cccc2nc3ccccc3cc12 was read as Sfp inh 1%, FBPA coupling cs 0, Tau fibril FP -10%, Tau ThT inhib -17%, KDM4E inh inconclusive and Tau fluor cs -9%.
CC(C)c1ccc(S(=O)(=O)c2cnc(SCC(=O)Nc3cccc(C(F)(F)F)c3)nc2N)cc1 was read as Tau fibril FP 13µM*, Tau ThT inhib inconclusive and Tau fluor cs inconclusive.
COC(=O)C1=C(C)NC(C)=C(C(=O)NCCCN2CCC(c3ccccc3)(c3ccccc3)CC2)C1c1ccc([N+](=O)[O-])cc1 (stereo not given) was read as Sfp inh -23% and FBPA coupling cs 1.
Screening COc1cccc(/C=N/NC(=O)c2cc3c(OC)ccc(OC)c3[nH]2)c1O returned Sfp inh 12% and FBPA coupling cs 1.
CCC(=O)NNc1nc2c(C)cccc2s1 was read as Sfp inh 50µM*, FBPA coupling cs -2, Tau fibril FP -1%, Tau ThT inhib -4%, KDM4E inh -4% and Tau fluor cs -3%.
Nc1ccccc1S(=O)(=O)Nc1cccc2cccnc12 was read as Sfp inh 3% and FBPA coupling cs -48*.
`CCCNC(=O)c1ccc(-n2c(-c3ccccc3)cc3c2CCC(C)C3)cc1` (stereo not given) gave Tau fibril FP 13µM*, Tau ThT inhib -7% and Tau fluor cs inconclusive.
Screening Cc1ccc2sc(C)[n+](CCCS(=O)(=O)[O-])c2c1 returned Sfp inh 2.8µM*, FBPA coupling cs 4, Tau fibril FP -16%, Tau ThT inhib inconclusive, KDM4E inh -4% and Tau fluor cs inconclusive.
For CCN1CCN(C(c2cccc(OC)c2)c2sc3nc(C)nn3c2O)CC1 (stereo not given) the results were Sfp inh 3%, FBPA coupling cs 3, Tau fibril FP -7%, Tau ThT inhib 0%, KDM4E inh -7% and Tau fluor cs -4%.
Screening Cc1ccc(-c2csc(N/N=C/c3ccco3)n2)c(C)c1 returned Sfp inh 14%, FBPA coupling cs 2, Tau fibril FP 7%, Tau ThT inhib inconclusive, KDM4E inh -21% and Tau fluor cs inconclusive.
CC1CCN(S(=O)(=O)c2ccc3c(c2)oc(=O)n3CC(=O)N2CCCCC2)CC1 was read as Tau fibril FP -1%, Tau ThT inhib -1% and Tau fluor cs -5%.
Screening COC(=O)CN1C(=O)CSc2ccc(S(=O)(=O)Nc3ccc(C(C)=O)cc3)cc21 returned Tau fibril FP 6%, Tau ThT inhib 3% and Tau fluor cs 7%.
`COc1cccc(NC(=O)Cn2c(=O)n(Cc3ccc(C(=O)NCc4ccc(C)cc4)cc3)c(=O)c3ccccc32)c1` gave Tau fibril FP inconclusive, Tau ThT inhib 8% and Tau fluor cs -23%.
`O=C(c1ccccc1)N1CCCc2ccccc21` gave Sfp inh 14%, FBPA coupling cs 3, Tau fibril FP 1%, Tau ThT inhib 6%, KDM4E inh -5% and Tau fluor cs 1%.
Cn1c(=O)n(C)c2cc(NS(=O)(=O)c3cccs3)ccc21 was read as Sfp inh 15%, FBPA coupling cs 2, Tau fibril FP 0%, Tau ThT inhib -4%, KDM4E inh -8% and Tau fluor cs 2%.
`CC1CCCC/C1=N\Nc1ccc(S(N)(=O)=O)cc1[N+](=O)[O-]` (stereo not given) gave Sfp inh 11%, FBPA coupling cs -1, Tau fibril FP 11%, Tau ThT inhib 16µM*, KDM4E inh -3% and Tau fluor cs -9%.
For CCc1noc(-c2ccc(NCc3ccccc3)c([N+](=O)[O-])c2)n1 the results were Tau fibril FP -15%, Tau ThT inhib -3% and Tau fluor cs -16%.
Screening Cc1ccsc1/C=N/n1c(-c2cc(-c3ccccc3)n[nH]2)n[nH]c1=S returned Sfp inh 71µM*, FBPA coupling cs 1, Tau fibril FP -12%, Tau ThT inhib inconclusive, KDM4E inh 4% and Tau fluor cs inconclusive.
`COc1ccc(N2CCN(C(=O)c3c(C)oc4ncn(CC(C)C)c(=O)c34)CC2)cc1` gave Tau fibril FP 6%, Tau ThT inhib -9% and Tau fluor cs -6%.
CCn1nc(C)cc1-c1nnc(Sc2ncc([N+](=O)[O-])s2)n1C was read as Sfp inh 45µM* and FBPA coupling cs -2.
Screening O=C(NC1CCCC1)c1ccc2nc(-c3ccco3)c(-c3ccco3)nc2c1 returned Sfp inh 6.3µM*, FBPA coupling cs -30*, Tau fibril FP 2%, Tau ThT inhib -2%, KDM4E inh -3% and Tau fluor cs -2%.
For CN(C)c1ccc(/C=N\NC(=O)c2cccc3cc[nH]c23)cc1 the results were Sfp inh -3%, FBPA coupling cs -3, Tau fibril FP 0%, Tau ThT inhib 10µM*, KDM4E inh inconclusive and Tau fluor cs inconclusive.
`CCNC(=O)c1sc(=S)n(CC)c1N` gave Sfp inh 50µM*, FBPA coupling cs 0, Tau fibril FP -4%, Tau ThT inhib -7%, KDM4E inh -4% and Tau fluor cs -10%.

Assay outcomes as filed in PubChem.
